# Screens as filed in PubChem.
# GLD-1 TGE inh: GLD-1-TGE RNA interaction inhibition (C. elegans); Q17339; purified GLD-1 + fluorescein TGE RNA, fluorescence polarization; inhibition, % at 5.96 µM; 0.44% of 320,000 active; AID 2280;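 active = percent inhibition above a per-plate cutoff, the plate mean of test compounds plus 3 SD, cut at about 30% in these data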;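 note: 0% = DMSO wells with GLD-1 and probe and 100% = wells lacking GLD-1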
# Target sequence (Q17339 whole entry, looked up): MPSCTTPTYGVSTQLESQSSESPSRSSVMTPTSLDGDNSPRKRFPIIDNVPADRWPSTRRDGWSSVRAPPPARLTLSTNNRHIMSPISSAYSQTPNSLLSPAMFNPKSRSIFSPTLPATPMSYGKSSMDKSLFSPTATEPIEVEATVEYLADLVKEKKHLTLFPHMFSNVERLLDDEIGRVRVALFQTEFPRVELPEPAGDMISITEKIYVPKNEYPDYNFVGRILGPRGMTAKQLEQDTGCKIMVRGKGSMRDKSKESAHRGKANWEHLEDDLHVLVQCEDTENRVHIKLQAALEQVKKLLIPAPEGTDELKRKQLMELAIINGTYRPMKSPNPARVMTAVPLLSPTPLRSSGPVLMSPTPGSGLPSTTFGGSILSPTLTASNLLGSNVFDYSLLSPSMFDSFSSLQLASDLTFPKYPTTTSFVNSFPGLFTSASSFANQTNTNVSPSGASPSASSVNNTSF
# Mcl1-Noxa inh: Mcl-1/Noxa interaction inhibition; Q07820; TR-FRET Mcl-1/Noxa peptide binding, 2 h; inhibition, % at 21.7 µM; 1.5% of 220,000 active; AID 1022;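 active = compounds that cut the protein-peptide binding signal by more than 50% relative to plate controls in a single-dose test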;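 note: His-tagged Mcl-1 with rhodamine Noxa BH3 peptide and terbium anti-His antibody; 0% = Mcl-1 plus Noxa peptide wells and 100% = peptide-only wells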
# Mcl1-Bid inh: disrupts binding of human Mcl-1 to Bid peptide; inhibition, % at 21.7 µM; AID 1021; 0.97% of 220,000 active; Q07820; TR-FRET Mcl-1/Bid-Dy647 peptide binding, 1536-well;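 active = compounds that cut the binding signal by more than half at the single screening dose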;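 note: His-tagged Mcl-1 with europium anti-His antibody binding Bid BH3 peptide; 0% = Mcl-1 plus peptide wells and 100% = peptide-only wells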
# MCL1-BIM inh: inhibitors of human MCL1 binding to BIM-BH3 peptide. Q07820. GST-MCL1 / FITC-Bim-BH3 fluorescence polarization. inhibition, % at 10.9 µM. 0.68% of 320,000 active. AID 2057;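 active = inhibition above the mean inhibition of all tested compounds plus 3 SD, set per campaign, cut at about 40% in these data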;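 note: 0% = DMSO wells and 100% = unlabeled Bim-BH3 peptide control; higher means more loss of mP so more displacement of Bim peptide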
# Bim-Mcl-1: human Bim-Mcl-1 interaction inhibition; Q07820; Bead-based flow cytometry, Bim peptide-Mcl-1 binding; inhibition, % at 10 µM; 0.1% of 190,000 active; in the data active = inhibition above about 40%;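 note: 0% = no compound tracer wells and 100% = peptide blocker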
# Bcl-xL primary: inhibitors of human Bcl-xL; GST-Bcl-xL / FITC-Bim BH3 peptide fluorescence polarization; inhibition, % at 10.9 µM; 0.7% of 320,000 active; Q07817;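 active = inhibition above the mean of all tested compounds plus 3 SD, cutoff set per campaign, cut at about 30% in these data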;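 note: 0% = DMSO wells and 100% = unlabeled Bim-BH3 peptide competitor; inhibitors lower millipolarization by displacing the labeled peptide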
# Target sequence (Q07817 whole entry, looked up): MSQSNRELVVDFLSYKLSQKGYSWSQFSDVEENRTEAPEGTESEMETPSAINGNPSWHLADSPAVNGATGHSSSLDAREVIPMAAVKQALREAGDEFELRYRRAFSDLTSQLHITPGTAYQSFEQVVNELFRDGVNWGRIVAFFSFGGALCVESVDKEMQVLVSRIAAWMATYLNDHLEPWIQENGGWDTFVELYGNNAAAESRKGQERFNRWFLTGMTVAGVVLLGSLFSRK
# Bcl-xL conf: counter-screen for MCL1 inhibitors: confirmation of human Bcl-xL inhibitors; AID 2166; 54% of 1,700 active; inhibition, % at 10.9 µM; shares compounds with MCL1-BIM inh; GST-Bcl-xL / FITC-Bim BH3 peptide FP binding;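 active = inhibition above a cutoff equal to the mean inhibition of all tested compounds plus 3 SD, cut at about 30% in these data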;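 note: 0% = DMSO wells and 100% = unlabeled Bim BH3 control peptide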
# MCL1 inh confirm: confirmation of human MCL1 and BIM-BH3 interaction inhibitors; 61% of 1,700 active; shares compounds with MCL1-BIM inh; AID 2168; GST-MCL1 / FITC-Bim-BH3 fluorescence polarization; inhibition, % at 10.9 µM;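 active = inhibition above the average of all tested compounds plus 3 SD, cut at about 40% in these data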;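 note: 0% = DMSO wells and 100% = unlabeled Bim-BH3 control peptide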
# GLD-1 TGE cf: confirmation of C. elegans GLD-1 TGE RNA binding inhibitors; shares compounds with GLD-1 TGE inh; GLD-1/FL-TGE RNA fluorescence polarization, biochemical; inhibition, % at 5.96 µM; 10% of 550 active; AID 2459;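 active = average inhibition across triplicates above the hit cutoff set in the primary screen, cut at about 32% in these data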;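 note: 0% = GLD-1 with RNA probe and DMSO and 100% = wells lacking GLD-1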
# The depositor's hits bear a star; . = no result shown. In the library only some 2.3% were active in any assay of this set; here they are far more common.
SMILES,GLD-1 TGE inh,Mcl1-Noxa inh,Mcl1-Bid inh,MCL1-BIM inh,Bim-Mcl-1,Bcl-xL primary,GLD-1 TGE cf,others
COc1ccc(CNC(=O)C[C@H]2C(=O)N(CCc3ccccc3)C[C@@H]2Cc2ccccc2)cc1,6.9,.,.,3.9,.,1.1,.,
CCOC(=O)C1=C(C)NC(C)=C(C(=O)OCC)C1C(=O)OCC(=O)NC(C)C,6.0,14.3,14.7,4.0,-2.0,5.6,.,
COc1ccc(-n2nc(C(=O)NCC(=O)NC3CCCC(C)C3C)c3ccccc3c2=O)cc1 (stereo unspecified),33.3*,.,.,13.8,.,8.1,-1.0,
NC(=O)c1ccsc1NC(=O)COC(=O)CNC(=O)c1ccc(Cl)cc1,-0.7,.,.,.,.,.,.,
CCn1c(CSc2nnc(-c3cccnc3)n2-c2ccccc2C)nc2cc(C(=O)O)ccc21,45.9*,37.6,-20.6,31.9,0.0,30.3*,18.5,
COc1ccc(CN2CC[C@H]3C=CCc4cccc(c43)C2)cc1,59.7*,.,.,86.7*,.,71.9*,0.8,Bcl-xL conf=19.2;MCL1 inh confirm=16.2
O=C(COc1coc(CN2CCN(c3ccccc3)CC2)cc1=O)Nc1ccc(F)cc1,6.0,.,.,-0.9,.,0.5,.,
CC12CCC(=O)N1C(C(=O)NCc1ccccc1F)CS2 (stereo unspecified),-4.4,.,.,0.9,.,-1.6,.,
O=C(COc1cccc([N+](=O)[O-])c1)NN1C(=O)c2ccccc2C1=O,1.9,.,.,-6.4,.,-7.2,.,
COc1ccc2c(c1)cc(C(=O)N[C@@H](Cc1ccccc1)C(=O)O)n2C,43.9*,.,.,17.1,.,25.5,-1.9,
COc1ccc(-c2nn(Cc3ccccc3)cc2C(=O)N2CCN(c3ncccn3)CC2)cc1OC,-2.3,.,.,-2.6,.,3.0,.,
Cc1cc2c(c(=O)o1)C(c1ccc([N+](=O)[O-])o1)C(C#N)=C(N)O2 (stereo unspecified),36.4*,2.4,-25.8,47.3*,.,46.0*,-6.1,
COc1ccc(NCc2ccc([N+](=O)[O-])s2)cc1,-11.5,30.7,11.3,-13.4,-4.0,-2.9,.,
CCOc1cccc(=O)c2c(C)n(Cc3ccccc3)c(C)c12,4.7,16.1,-14.1,7.3,3.0,6.4,.,
O=c1c2ccccc2nc2n1CC/C2=C/N1CCN(c2cccc(C(F)(F)F)c2)CC1,42.1*,20.3,-30.8,55.6*,-5.0,50.2*,2.1,Bcl-xL conf=19.7;MCL1 inh confirm=15.9
COc1ccc(NS(=O)(=O)c2ccc(Cl)s2)cn1,50.2*,9.7,-17.0,78.1*,.,72.4*,54.2*,Bcl-xL conf=72.2*;MCL1 inh confirm=94.5*
Cc1cc2cc(CNS(=O)(=O)c3ccccc3)ccc2n1C,53.8*,9.8,-27.8,46.5*,6.0,36.0*,11.4,
N#Cc1c(NCCCO)nc(NCc2ccccc2)c2c1CCN(Cc1ccccc1)C2,32.5*,2.2,-31.4,33.6,1.0,31.2*,14.4,
O=C(CCCn1c(=S)[nH]c2cc3c(cc2c1=O)OCO3)NCCc1ccccc1Cl,-7.9,.,.,4.8,.,2.1,.,
CCCCC1=CC2=CC(=O)C(C)(OC(=O)CC)C(=O)C2=CN1CC(C)C (stereo unspecified),31.1*,-4.9,-72.8,41.2*,.,34.5*,22.3,
Oc1ccc(/C=N/NC(=S)Nc2cccnc2)c(O)c1,-3.4,-4.7,-86.7,16.8,-9.0,8.4,.,
CCCCN(C(=O)c1ccc(C)c(S(=O)(=O)N2CCOCC2)c1)c1c(N)n(CCCC)c(=O)[nH]c1=O,7.9,.,.,5.8,.,7.3,.,
CCOC(=O)Cc1csc(/N=C/c2c(O)n(-c3ccc(C)cc3C)c(=O)c3ccccc23)n1,38.0*,9.2,-40.7,36.2,-2.0,28.1,-25.8,
COc1ccccc1C1C2=C(CCCC2=O)N(CC(=O)O)C2=C1C(=O)CCC2,57.5*,.,.,46.7*,.,48.4*,-1.2,Bcl-xL conf=9.1;MCL1 inh confirm=11.8
O=C(NCCN1CCOCC1)c1ccccc1OCc1ccccc1,-7.2,.,.,.,.,.,.,
SMILES,GLD-1 TGE inh,Mcl1-Noxa inh,Mcl1-Bid inh,MCL1-BIM inh,Bim-Mcl-1,Bcl-xL primary,GLD-1 TGE cf,others
COc1cccc(=O)c2c(C)n(-c3ccc(C(=O)O)cc3)c(C)c12,38.5*,19.0,-35.2,90.8*,0.0,67.7*,14.2,Bcl-xL conf=21.1;MCL1 inh confirm=29.2
Cn1c(=O)c(/C=C/c2ccccc2)nc2ccccc21,41.0*,16.6,-13.7,41.4*,-1.0,35.3*,1.4,
Cc1cccc(OCCNc2ccc([N+](=O)[O-])cn2)c1,32.5*,18.1,-39.3,-4.2,-5.0,1.9,5.4,
CC(C)(C)c1ccc(C2=CC(c3ccccc3F)n3ncnc3N2)cc1 (stereo unspecified),10.2,.,.,6.2,.,5.9,.,
O=C(Nc1ccc(F)cc1F)c1ccccc1NC(=O)C1CC=CCC1C(=O)O (stereo unspecified),-9.4,.,.,-2.8,.,1.7,.,
N#CCCn1cc(C=O)c(-c2cccs2)n1,69.3*,-7.3,-15.3,-5.6,32.0,-3.0,3.6,
O=C(O)c1ccc2c(c1)C(=O)/C(=C/c1ccccc1)C2=O,46.4*,64.3*,-19.7,91.8*,4.0,76.7*,12.5,Bcl-xL conf=45.4*;MCL1 inh confirm=65.9*
CC(=O)Nc1ccc(S(=O)(=O)NCCC(=O)OCC(=O)NCc2ccccc2)cc1,1.8,.,.,.,.,.,.,
CCOC(=O)C1=C(C)NC(C)=C(C(=O)OCC)C1C(=O)OCC(N)=O,56.9*,-4.3,-47.9,110.3*,1.0,77.5*,-7.0,Bcl-xL conf=5.1;MCL1 inh confirm=8.3
COc1cccc(C2C=C(c3ccc(OC)cc3OC)Nc3nnnn32)c1 (stereo unspecified),38.6*,7.4,-57.0,50.9*,-1.0,53.6*,18.0,Bcl-xL conf=14.3;MCL1 inh confirm=22.1
Nc1cccc(C(=O)OCC(=O)Nc2cccc3c2C(=O)c2ccccc2C3=O)c1,47.0*,64.1*,77.4*,118.5*,-2.0,97.7*,67.2*,Bcl-xL conf=107.1*;MCL1 inh confirm=146.2*
Cc1ccc(-c2nn(CCC(=O)Nc3cccnc3)c(=O)c3ccccc23)cc1,61.4*,11.6,-1.7,85.5*,.,81.8*,-2.6,Bcl-xL conf=73.3*;MCL1 inh confirm=96.6*
COc1ccc(OC)c(Nc2cc3ccccc3c(=O)[nH]2)c1,42.4*,.,.,-2.3,.,7.3,4.2,
COc1ccccc1N(C(=O)c1csnn1)C(C(=O)NC1CCCC1)c1ccccc1 (stereo unspecified),0.3,.,.,-2.7,.,1.7,.,
Cc1cc2cc(CNC(=O)C(C)Oc3ccccc3)ccc2n1C (stereo unspecified),57.0*,8.6,-53.1,41.3*,.,38.2*,7.2,
CC(=O)N1CC=C2C(C#N)=C(N)C(C#N)(C#N)[C@H](c3ccoc3)[C@H]2C1,31.3*,-9.8,-19.1,52.1*,-4.0,43.9*,17.5,
N#Cc1ccccc1OCC(=O)NNC(=O)CNC(=O)c1cccc(Br)c1,0.1,.,.,9.8,.,0.8,0.6,
